# Several values for one entry are separate records, joined by “and”; a condition that tells them apart may be missing. Equal entries are not always repeated. Activity calls are given as the source filed them. A call without a number means that no potency is given here. The call rests on the fitted dose curve.
# Target: Acetylcholinesterase (Homo sapiens) (UniProt P22303)
# Test: Acetylcholinesterase (AChE) small molecule antagonists: enzyme-based qHTS assay with human liver microsomes (AID 1347399); further: nearly all actives have a fitted effect of over 60% in size
# Conditions: Potency: qHTS inhibition; series mostly up to 115 µM
# From the text: National Center for Advancing Translational Sciences [NCATS]
# Division of Preclinical Innovation [DPI]
# U.S. Environmental Protection Agency [EPA]
# National Institutes of Environmental Health Sciences [NIEHS]
# National Toxicology Program [NTP]
# U.S. Food and Drug Administration [FDA]
# Acetylcholinesterase (AChE) is the primary cholinesterase in the body that hydrolyzes a key neurotransmitter, acetylcholine. Inhibition of AChE activity can lead to neurotoxicity. The known inhibitors include organophosphorous pesticides (OP), chemical warfare agents, drugs, and various phytochemicals. Some compounds like OP compounds may need metabolic activation to be active AChE inhibitors. The cytochrome P450 (CYP) superfamily in the human microsomes is responsible for the metabolism of various endogenous and exogenous compounds.
# An enzyme-based assay with the recombinant human AChE, human liver microsomes and Amplite Colormetric acetylcholinesterase assay kit (AAT Bioquest, Sunnyvale, CA) was used to evaluate compounds in the Tox21 10K library that need metabolic activation for AChE inhibition. The assay uses 5, 5-dithiobis-(2-nitrobenzoic acid) (DTNB) to quantify the thiocholine produced from the hydrolysis of acetylthiocholine by AChE.
# Tox21 Assay Protocol Summary:
# For the enzyme-based AChE assay with microsomes addition, a mixture of human AChE (50 mU/mL) and human liver microsomes (0.25 mg/mL, final concentration) in 3 uL/well was dispensed into black, clear-bottom 1536-well plates using a Multidrop Combi dispenser (Thermo Scientific, MA). Then, 23 nL of compound or DMSO (vehicle control) was transferred into the assay plates by a Pintool Station (Wako Automation, CA). Following compound addition, 1 uL of NADPH (0.25 mg/mL, final concentration) was transferred to the assay plate by a Flying Reagent Dispenser (Beckman Coulter, CA). The plates were incubated for 30 min at 37 C and 5% CO2, followed by the addition of 4 uL of colorimetric detection cocktail solution (DTNB, acetylthiocholine) into each well using a Flying Reagent Dispenser (Beckman Coulter, CA) and then 10 min incubation at room temperature.
# Potency means the concentration at half of the fitted maximal effect.
# Chain of Acetylcholinesterase (Homo sapiens) (P22303 whole entry, looked up): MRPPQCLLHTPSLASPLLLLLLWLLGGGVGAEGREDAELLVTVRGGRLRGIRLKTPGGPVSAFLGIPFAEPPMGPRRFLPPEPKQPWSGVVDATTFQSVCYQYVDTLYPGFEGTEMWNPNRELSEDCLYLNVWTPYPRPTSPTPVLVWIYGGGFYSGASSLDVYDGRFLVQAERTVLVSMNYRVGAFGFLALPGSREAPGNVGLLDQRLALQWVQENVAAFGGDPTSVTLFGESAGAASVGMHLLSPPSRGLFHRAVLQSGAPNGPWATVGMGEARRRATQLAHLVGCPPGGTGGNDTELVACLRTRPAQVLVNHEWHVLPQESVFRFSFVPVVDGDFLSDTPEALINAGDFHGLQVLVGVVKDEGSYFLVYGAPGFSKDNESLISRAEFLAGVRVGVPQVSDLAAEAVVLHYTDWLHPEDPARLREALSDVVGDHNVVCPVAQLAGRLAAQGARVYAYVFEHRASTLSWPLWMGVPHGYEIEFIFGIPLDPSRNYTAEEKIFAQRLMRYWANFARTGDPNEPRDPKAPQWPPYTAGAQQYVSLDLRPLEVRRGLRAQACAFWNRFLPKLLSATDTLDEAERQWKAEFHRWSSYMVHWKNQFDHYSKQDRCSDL
row,Structure (SMILES),Potency
1,O=C(O)C(F)(F)C(F)(F)C(F)(F)C(F)(F)C(F)(F)C(F)(F)C(F)(F)F,inactive
2,Cc1ccc(OP(=O)(Oc2ccc(C)cc2)Oc2ccc(C)cc2)cc1,inactive
3,Oc1cc(Cl)ccc1Oc1ccc(Cl)cc1Cl,inactive
4,c1cc(OCC2CO2)ccc1Cc1ccc(OCC2CO2)cc1 (stereo not given),inactive
5,OCC(O)CO,inactive
6,NNC(N)=S,inactive
7,CC(C)N(C(=O)SCC(Cl)=C(Cl)Cl)C(C)C,inactive
8,C=C(C)C(=O)OCC1CO1 (stereo not given),inactive
9,C=CCc1ccc2c(c1)OCO2,inactive
10,CN(C)c1ccc(C(=O)c2ccc(N(C)C)cc2)cc1,inactive
11,Brc1ccc(Oc2cc(Br)c(Br)cc2Br)c(Br)c1,inactive
12,CCC(C)c1ccc(O)cc1 (stereo not given),inactive
13,CCCCCCCCOC(=O)c1ccccc1C(=O)OCCCCCCCC,inactive
14,CCC(CC)Nc1c([N+](=O)[O-])cc(C)c(C)c1[N+](=O)[O-],inactive
15,CCCCC(CC)COC(=O)c1ccc(C(=O)OCC(CC)CCCC)c(C(=O)OCC(CC)CCCC)c1 (stereo not given),inactive
16,c1ccc(P(c2ccccc2)c2ccccc2)cc1,inactive
17,CCCCC(CC)COC(=O)Cl (stereo not given),inactive
18,CCCCN(CCCC)N=O,inactive
19,CCCCCCCCC(=O)NCc1ccc(O)c(OC)c1,inactive
20,C=CCN(CC=C)C(=O)C(Cl)Cl,inactive

row,Structure (SMILES),Potency
1,O=C(CCl)c1ccccc1,inactive
2,O=[N+]([O-])c1cccc2ccccc12,inactive
3,CCc1cccc(CC)c1N(COC)C(=O)CCl,inactive
4,CC(C)(c1cc(Cl)c(O)c(Cl)c1)c1cc(Cl)c(O)c(Cl)c1,inactive
5,O=C1C=CC(=O)C=C1,inactive
6,O=[N+]([O-])c1c(Cl)c(Cl)c(Cl)c(Cl)c1Cl,inactive
7,c1ccc(-c2cccc(-c3ccccc3)c2)cc1,inactive
8,O=C(O)CC[N+](=O)[O-],inactive
9,Nc1cccnc1,inactive
10,COP(=O)(OC)OC,inactive
11,CCOP(=S)(OCC)O/N=C(\C#N)c1ccccc1,1.78 µM (active) and 1.55 µM (active)
12,CC(O)CCO (stereo not given),inactive
13,c1nc[nH]n1,inactive
14,C#C[C@]1(O)CC[C@H]2[C@@H]3CCC4=CC(=O)CC[C@]4(C)[C@H]3CC[C@@]21C,inactive
15,Nc1ccc(Cl)cc1N,inactive
16,COP(=S)(OC)Oc1ccc([N+](=O)[O-])cc1,inactive
17,O=c1oc2ccccc2c(O)c1C(CC(O)c1ccc(-c2ccc(Br)cc2)cc1)c1ccccc1 (stereo not given),inactive
18,Oc1cc(Cl)c(Cl)cc1Cl,inactive
19,CCN(CC)C(=O)/C(Cl)=C(\C)OP(=O)(OC)OC,inactive
20,CCN(N=O)C(N)=O,inactive

# Reference: PubChem BioAssay (Tox21)
